Screens (PubChem BioAssay)
A selection: hits, their analogues and other compounds. The true share with any hit is near 4.7%.
ATXN2 expr inh: reduces ATXN2 reporter expression in HEK-293 cells; AID 1745845; actives 0.72% (n = 360,000); HEK-293 ATXN2-luciferase reporter, luminescence, 24 h; Potency, µM (doses to about 57 µM), for inactives: at the highest dose activity change, negative = inhibition, most hits filed as inhibitors; note: potency is the fitted concentration of half-maximal effect; % is set by controls: 0 for no effect and ±100 for the full control effect; nearly all actives have a fitted effect of over 55% in size
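ATXN2-luciferase reporter cells (luciferase flanked by upstream and downstream ATXN2 gene portions) were treated 24 h at 37 °C with compounds at up to 57 uM. SteadyGlo luminescence gave expression; GF-AFC fluorescence gave viability.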
HepG2 viability: kills HepG2 cells in TGF-b inhibitor counter-screen | HepG2 CAGA-GFP viability, ATP luminescence, 18 h | Potency, µM (titrated, usually from 46.1 µM), inactives show at the top dose activity change, negative = cytotoxicity, most hits filed as cytotoxic | actives 0.76% (n = 410,000) | AID 588856; note: potency is the fitted concentration of half-maximal effect
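CellTiter-Glo luminescence gave cytotoxicity after 18 hours at 37 degrees C. The cells were HepG2 CAGA-GFP in 1% FBS DMEM, stimulated with 500 pg/mL TGF-beta after compound addition. %Activity was normalised to no-cell wells (complete cell-killing) and DMSO (no toxicity), and curves were fitted and classified.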
DRD3 agonist: activates the human D3 dopamine receptor. D3R DiscoveRx beta-arrestin cells, luminescence, 90 min. AID 652048. P35462. max activation, %. actives 0.58% (n = 410,000); in the data active = max activation above about 30%; note: 0% is about no effect
Target sequence (P35462 whole entry, looked up): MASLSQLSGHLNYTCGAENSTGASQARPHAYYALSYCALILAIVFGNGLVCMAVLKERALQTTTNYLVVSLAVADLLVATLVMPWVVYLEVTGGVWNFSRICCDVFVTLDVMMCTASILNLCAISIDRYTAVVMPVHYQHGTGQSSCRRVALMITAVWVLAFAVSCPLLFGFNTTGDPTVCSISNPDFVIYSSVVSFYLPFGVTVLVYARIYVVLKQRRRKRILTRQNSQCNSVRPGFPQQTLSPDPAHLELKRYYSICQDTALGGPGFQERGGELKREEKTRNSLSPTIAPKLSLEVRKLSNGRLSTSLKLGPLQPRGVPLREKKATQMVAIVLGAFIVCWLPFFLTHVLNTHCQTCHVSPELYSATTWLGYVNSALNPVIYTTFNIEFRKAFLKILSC
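Agonist-mode cell screen: cells plated at 1500/well and incubated overnight at 37 °C, then exposed to library compounds for 90 min at 37 °C. Detection reagent was added for 30–60 min at room temperature, and luminescence was read.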
ATXN viability: viability counter-screen for ATXN expression inhibitors | S2 cells (HEK-293 line with an ATXN2-luciferase reporter) viability, CellTiter-Fluor protease fluorescence, 24 h | Potency, µM (doses to about 56.7 µM), actives largely listed as cytotoxic | actives 0.49% (n = 400,000); note: potency is the fitted concentration of half-maximal effect; nearly all actives have a fitted effect of over 40% in size
TGFb SMAD3 inh: TGF-b pathway inhibition; Potency, µM (titrated, usually from 46.1 µM), for the others: at the top dose activity, negative = inhibition, actives largely listed as inhibitors; AID 588855; actives 1.2% (n = 410,000); HepG2 CAGA-GFP TGF-b/SMAD3 reporter, GFP fluorescence, 18 h; TGF-beta stimulated, 500 pg/mL final; note: potency is the fitted concentration of half-maximal effect; % is set by controls: 0 for no effect and ±100 for the full control effect; nearly all actives have a fitted effect of over 65% in size
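First, reporter cells (HEPG2 CAGA-GFP) rested 2 h at 37 degrees C. Next, compounds were pinned in and TGF-beta added to 500 pg/mL final. After 18 h, GFP was imaged per cell and summed per well.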
D3 antag: blocks the human D3 dopamine receptor; P35462; D3R cells, DiscoveRx beta-arrestin luminescence, antagonist mode; hits give low values; max response, negative = inhibition, %; actives 2.5% (n = 360,000); AID 652054; in the data active = max response below about -50%; inconclusive = no clear call, values can overlap the other calls; note: % is set by controls: 0 for no effect and ±100 for the full control effect
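Cells expressing the human receptor were seeded at 1500 cells/well, incubated overnight at 37 degrees C in 5% CO2, then exposed to library compounds with dopamine controls for 90 minutes at 37 degrees C before luminescent detection.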
SKNSH spheroid: kills SK-N-SH neuroblastoma spheroids in orthogonal 3D test; shares compounds with ATXN2 expr inh; actives 70% (n = 65); SK-N-SH 3D spheroid viability, PI/Hoechst imaging, 72 h; Potency, µM (highest dose often 30.7 µM), hits mostly inhibitors
SJGBM2 3D viab: lowers viability of SJ-GBM2 3D spheroids. shares compounds with ATXN2 expr inh. SJ-GBM2 3D spheroid viability, PI/Hoechst imaging, 72 h. Potency, µM (highest dose often 30.7 µM), hits mostly inhibitors. actives 80% (n = 65). AID 1347136
Daoy 3D tox: kills Daoy spheroids in orthogonal 3D test. shares compounds with ATXN2 expr inh. Daoy 3D spheroid viability, PI/Hoechst imaging, 72 h. Potency, µM (titrated, usually from 30.7 µM), usual class: inhibitors. actives 50% (n = 65)
TC32 3D casp: activates caspase in TC32 3D spheroids; shares compounds with ATXN2 expr inh; actives 30% (n = 65); Potency, µM (series often up to 30.7 µM), actives largely listed as inhibitors; TC32 3D spheroids, caspase-3/7 fluorescence imaging, 24 h
TC32 3D tox: TC32 3D spheroid viability loss | shares compounds with ATXN2 expr inh | TC32 3D spheroid viability, PI/Hoechst imaging, 72 h | Potency, µM (highest dose often 30.7 µM), usual class: inhibitors | actives 60% (n = 65)
MG63 spheroid: reduced viability of MG-63 (6-TG R) 3D spheroids, orthogonal test; shares compounds with ATXN2 expr inh; MG-63 (6-TG R) 3D spheroid viability, PI/Hoechst imaging, 72 h; Potency, µM (series often up to 30.7 µM), hits mostly inhibitors; actives 50% (n = 65); AID 1347140
RD spheroid: reduced viability of RD 3D spheroids, orthogonal test; AID 1347141; shares compounds with ATXN2 expr inh; actives 50% (n = 65); Potency, µM (highest dose often 30.7 µM), most hits filed as inhibitors; RD rhabdomyosarcoma 3D spheroid viability, PI/Hoechst imaging, 72 h
Active calls of the source: *; i = inactive; ? = inconclusive; · = no result given. Unless noted, calls come from the whole dose curve; as a rule, active = well fitted curve in the direction sought with a large enough effect; inconclusive = small, poorly fitted or top-dose-only effect, or another doubt; inactive = no such curve, though single readings can be large; an effect the other way counts as inactive or inconclusive.

SMILES	ATXN2 expr inh	HepG2 viability	DRD3 agonist	ATXN viability	TGFb SMAD3 inh	D3 antag	SKNSH spheroid	SJGBM2 3D viab	Daoy 3D tox	TC32 3D casp	TC32 3D tox	MG63 spheroid	RD spheroid
CCN(c1ccccc1)S(=O)(=O)c1ccc(NC(=O)c2cc(=O)c3cc(C)cc(C)c3o2)cc1	1.9%	9.5%	4.4	i	2.6%	·	·	·	·	·	·	·	·
Cn1cc(CNCC2CCN(c3ncc(C(=O)NO)cn3)CC2)c2ccccc21	60.6%	·	·	·	·	·	0.0204µM*	0.0256µM*	0.181µM*	?	0.0644µM*	0.722µM*	0.323µM*
O=C(C[n+]1ccc2ccccc2c1)c1ccc(O)c(O)c1	·	-25.7%	·	·	3.4%	·	·	·	·	·	·	·	·
CC(C)(C)NC(=O)[C@H]1CN(Cc2cccnc2)CCN1C[C@@H](O)C[C@@H](Cc1ccccc1)C(=O)N[C@H]1c2ccccc2C[C@H]1O	?	·	·	·	·	·	i	i	i	i	i	i	i
CC(C)C[C@H](NC(=O)[C@H](Cc1ccccc1)NC(=O)c1cnccn1)B(O)O	0.0273µM*	·	6.8	50.1µM*	·	·	0.0102µM*	0.0162µM*	0.0323µM*	0.181µM*	0.0181µM*	0.081µM*	0.0114µM*
C[C@H]1CN=C2N(CCNC(=O)CCC3CCCCC3)[C@H](Cc3ccc(O)cc3)CN21	1.4%	-17.6%	-42.8	i	-1.4%	-3.3	·	·	·	·	·	·	·
Cc1cccc(CNC(=O)CN2C(=O)C3CCCCN3c3ccc(C(=O)N4CCCC4)cc32)c1 (centres undefined)	-6.1%	4.8%	8.2	i	-19.0%	·	·	·	·	·	·	·	·
Cc1ccc(-c2ncn(-c3ccc(Nc4nccc(-c5cccc(N6CCOCC6)c5)n4)cc3)n2)cn1	4.85µM*	·	·	·	·	·	0.909µM*	1.62µM*	·	i	i	i	?
COC(=O)Nc1nc2ccc(C(=O)c3ccc(F)cc3)cc2[nH]1	-9.8%	·	·	·	·	·	1.02µM*	0.909µM*	?	?	2.04µM*	?	?
Cc1ccc(C(=O)n2nc(C)c(S(=O)(=O)N3CCCCCC3)c2C)cc1C	13.7%	1.5%	4.0	i	-0.7%	·	·	·	·	·	·	·	·
CCOc1cc(N2CCC(O)CC2)ccc1Nc1ncc2c(n1)N(C)c1ccccc1C(=O)N2C	64.0%	·	·	·	·	·	?	i	i	i	i	i	?
CC[C@@H]1C=C(C)C[C@H](C)C[C@H](OC)[C@H]2O[C@@](O)(C(=O)C(=O)N3CCCC[C@@H]3C(=O)O[C@H](C(C)=C[C@@H]3CC[C@H](Cl)[C@H](OC)C3)[C@H](C)[C@@H](O)CC1=O)[C@H](C)C[C@H]2OC	?	·	·	·	·	·	16.2µM*	2.28µM*	1.44µM*	i	20.4µM*	3.62µM*	?
CCOC(=O)c1c(C)[nH]sc1=S	-1.1%	17.1%	-3.7	i	15.3%	?	·	·	·	·	·	·	·
O=C(NCCc1nc2ccccc2n1CCOc1ccccc1)C1CCCCC1	·	-2.8%	·	·	?	·	·	·	·	·	·	·	·
CC(=O)O[C@H]1C(=O)[C@@]2(C)[C@H]([C@H](OC(=O)c3ccccc3)[C@]3(O)C[C@H](OC(=O)[C@H](O)[C@@H](NC(=O)c4ccccc4)c4ccccc4)C(C)=C1C3(C)C)[C@]1(OC(C)=O)CO[C@@H]1C[C@@H]2O	-24.2%	-39.5%	10.3	?	-19.7%	1.6	0.144µM*	0.0102µM*	0.144µM*	?	0.0144µM*	?	0.0574µM*
Cc1ccc(CN(Cc2cc3cc(C)ccc3[nH]c2=O)Cc2nnnn2Cc2ccccc2)cc1	·	-5.3%	·	·	5.4%	·	·	·	·	·	·	·	·
COc1cc(C(C)=O)ccc1OCCCN1CCC(c2noc3cc(F)ccc23)CC1	6.8%	·	-26.2	i	·	·	?	4.06µM*	16.2µM*	i	i	12.8µM*	14.4µM*
